# According to PubChem BioAssay AID1509 (The Scripps Research Institute Molecular Screening Center, 2009):
# In all, about 220,000 compounds went through this assay and about 770 (0.35%) were called active. Cut-off read from the data, not from the text of the source: active = activation above about 11%; inactive = the rest. Many of the other results were omitted from the sample, so actives are more common in it than they were.
# Target: Sphingosine 1-phosphate receptor 4 (Homo sapiens) (UniProt O95977)
# Test: activators of human S1P4 receptor – cell-based, primary screen (AID 1509);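 note: 0% = DMSO vehicle and 100% = reference agonist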
# Details: S1P4-expressing cell line, agonist reporter assay; at 4.98 µM; hits give high values
# Chain of Sphingosine 1-phosphate receptor 4 (Homo sapiens) (O95977 whole entry, looked up): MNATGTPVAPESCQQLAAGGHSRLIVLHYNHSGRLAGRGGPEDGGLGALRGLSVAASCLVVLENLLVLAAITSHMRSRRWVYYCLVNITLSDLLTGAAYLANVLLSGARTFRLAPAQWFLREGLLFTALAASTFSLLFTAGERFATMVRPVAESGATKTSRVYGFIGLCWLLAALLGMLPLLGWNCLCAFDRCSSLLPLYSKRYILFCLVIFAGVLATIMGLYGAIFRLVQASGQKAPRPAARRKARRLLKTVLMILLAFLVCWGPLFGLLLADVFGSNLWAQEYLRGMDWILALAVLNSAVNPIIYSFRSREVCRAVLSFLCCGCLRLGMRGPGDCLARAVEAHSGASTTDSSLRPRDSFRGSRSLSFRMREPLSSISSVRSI
row,SMILES,activation
1,O=c1[nH]c(=O)n(-c2ccc(F)cc2)c(O)c1C=NCCN1CCCCC1,0.64% (inactive)
2,CC(C)N(CC#CCC1(O)c2ccccc2-c2ccccc21)C(C)C,16.1% (active)
3,Cc1cccc(-n2c(O)c(C=NC34CN5CN(CN(C5)C3)C4)c(=O)[nH]c2=O)c1,-0.41% (inactive)
4,O=c1[nH]c(CN2CC=C(c3ccccc3)CC2)nc2scc(-c3cccs3)c12,0.84% (inactive)
5,NCC(O)c1ccc(O)cc1 (stereo not given),1.71% (inactive)
